Measurements as given in the supplement of paper PMC10981050.
“And” between values parts separate entries of the source, which are not always exact repeats. Equal entries are not always repeated. Structures can show the parent of a compound that is named as a salt.

System: K562
Assay: cell viability relative to vehicle control; higher = less cytotoxic
Conditions: 10 µM; SRSF2 genotype: SRSF2 P95H/wt
In short: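 Mutant clones made by CRISPR editing and their isogenic wild-type counterparts, from four leukaemia lines, were exposed to a single 10 µM dose of each library compound for 48 h. The supernatant was then removed and CellTiter-Glo luminescence was read. Viability was reported as percent of the on-plate vehicle control.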

Question: With `C[C@]12CC[C@@H]3c4ccc(OC(=O)c5ccccc5)cc4CC[C@H]3[C@@H]1CC[C@@H]2O` [Estradiol Benzoate] as the molecule, how does the cell viability read?
Answer: 62.1% and 62.4%

Question: With `CCCC(=O)NCCc1csc(-c2ccc(Cl)cc2)n1` [Azoramide] as the molecule, how does the cell viability read?
Answer: 86.4% and 89.4%

Question: How did the cell viability turn out when `C=C[C@]1(C)C[C@@H](OC(=O)CS[C@@H]2C[C@H]3CC[C@@H](C2)N3C)[C@]2(C)[C@H](C)CC[C@]3(CCC(=O)[C@H]32)[C@@H](C)[C@@H]1O` [Retapamulin] was run?
Answer: 81.2% and 79.9%

Question: How did the cell viability turn out when `Cc1cnc(C(=O)O)c[n+]1[O-]` [Acipimox] was run?
Answer: 99.3% and 96.5%

Question: For `CC(=O)Nc1cccc(-n2c(=O)n(C3CC3)c(=O)c3c(Nc4ccc(I)cc4F)n(C)c(=O)c(C)c32)c1`, which cell viability is on record?
Answer: 67.7% and 87.2%

Question: With `CCN(CC)CC(=O)Nc1c(C)cccc1C` [Lidocaine (Alphacaine)] as the molecule, how does the cell viability read?
Answer: 113% and 102%

Question: With `Cc1nc(Nc2n[nH]c3c2CN(C(=O)N[C@H](CN(C)C)c2ccccc2)C3(C)C)c2sccc2n1` as the molecule, how does the cell viability read?
Answer: 13.2% and 22.6%

Question: How did the cell viability turn out when `Cc1ccccc1C(=O)Nc1ccc(C(=O)N2CCCC(N(C)C)c3ccccc32)cc1` (configuration not stated) [Mozavaptan] was run?
Answer: 93.3% and 90.1%

Question: How did the cell viability turn out when `NS(=O)(=O)c1cc2c(cc1Cl)N=CNS2(=O)=O` [Chlorothiazide] was run?
Answer: 100% and 94%

Question: `CCCn1/c(=N/C(=O)c2cccc(C(N)=O)c2)[nH]c2ccccc21` [Takinib] was tested. Which cell viability did it give?
Answer: 100%

Same assay, conditions: 10 µM; SRSF2 genotype: SRSF2 wt/wt

Question: How did the cell viability turn out when `CC(C)NCC(O)COc1ccc(CCOCC2CC2)cc1` (configuration not stated) [Betaxolol hydrochloride (Betoptic)] was run?
Answer: 94.3%

Question: `c1ccc2[nH]c(-c3cscn3)nc2c1` [Thiabendazole] was tested. Which cell viability did it give?
Answer: 106%

Question: `Cc1c[nH]c(C=C2C(=O)Nc3ccccc32)c1CCC(=O)O` was tested. Which cell viability did it give?
Answer: 91.2%

Question: For `C[C@H](NC(=O)CCc1nc2ccccc2c(=O)[nH]1)c1ccccc1`, which cell viability is on record?
Answer: 108%

Question: Which cell viability does the source give for `C=CC(=O)N1C[C@H](Nc2ncnc3[nH]ccc23)CC[C@@H]1C` here?
Answer: 102%

Question: With `CC(=O)Nc1ccc(C(=O)Nc2ccccc2N)cc1` [CI994 (Tacedinaline)] as the molecule, how does the cell viability read?
Answer: 66%

Question: How did the cell viability turn out when `N#Cc1c(NC(=O)c2cccc3ccccc23)sc2c1CCCC2` [JNK inhibitor IX] was run?
Answer: 34.9%

Question: With `CNC(=O)c1cc(COc2nnc(Nc3ccc(Cl)cc3)c3ccoc23)ccn1` [Telatinib (BAY 57-9352)] as the molecule, how does the cell viability read?
Answer: 98.7%

Question: For `Cn1c(N2CCCCS2(=O)=O)nc(C(=O)NCc2ccc(F)cc2)c(O)c1=O`, which cell viability is on record?
Answer: 113%

Question: For `CCC[C@@H]1C[C@@H](C(=O)N[C@@H]([C@H]2O[C@H](SC)[C@H](O)[C@@H](O)[C@H]2O)[C@H](C)Cl)N(C)C1` [Clindamycin HCl], which cell viability is on record?
Answer: 102%

Question: For `COCCNC(=O)Nc1ccc2nc(-c3cccs3)c(-c3cccs3)nc2c1` [ACSS2 inhibitor], which cell viability is on record?
Answer: 84.3%

Question: `CC(C)=CCCC(C)(O)C1CCC2(C)C1C(O)CC1C3(C)CCC(O)C(C)(C)C3C(OC3OC(CO)C(O)C(O)C3OC3OC(C)C(O)C(O)C3O)CC12C` [(20S)Ginsenoside Rg2] was tested. Which cell viability did it give?
Answer: 98.7%

Question: With `COC1C(O)C(O)C(O)C(O)C1O` (configuration not stated) [Sequoyitol] as the molecule, how does the cell viability read?
Answer: 110%

Question: How did the cell viability turn out when `CO[C@H]1C[C@H](O[C@H]2[C@H](C)O[C@@H](O[C@@H]3/C(C)=C/C[C@@H]4C[C@@H](C[C@]5(C=C[C@H](C)[C@@H](C6CCCCC6)O5)O4)OC(=O)[C@@H]4C=C(C)[C@@H](O)[C@H]5OC/C(=C\C=C\[C@@H]3C)[C@]54O)C[C@@H]2OC)O[C@@H](C)[C@@H]1O` [Doramectin] was run?
Answer: 37.1%

Question: For `C[C@H](CCC(=O)O)[C@H]1CC[C@H]2[C@@H]3[C@@H](O)C[C@@H]4C[C@H](O)CC[C@]4(C)[C@H]3CC[C@]12C` [Ursodiol (Actigal Urso)], which cell viability is on record?
Answer: 96.6%

Question: `C/C=C(\C)C(=O)OC1c2c(ccc3ccc(=O)oc23)OC(C)(C)C1OC(=O)/C(C)=C/C` (configuration not stated) [Praeruptorin B] was tested. Which cell viability did it give?
Answer: 90.4%

Question: For `COc1cc([C@@H]2Oc3cc([C@H]4Oc5cc(O)cc(O)c5C(=O)[C@@H]4O)ccc3O[C@H]2CO)ccc1O` [Silymarin (Silybin B)], which cell viability is on record?
Answer: 95.6%

Question: How did the cell viability turn out when `CCOC(=O)C1=C(COCCN)NC(C)=C(C(=O)OC)[C@@H]1c1ccccc1Cl` [Levamlodipine] was run?
Answer: 77%

Question: With `CC1(C)CC[C@]2(C(=O)O)CC[C@]3(C)C(=CC[C@@H]4[C@@]5(C)CC[C@H](O)[C@@](C)(CO)[C@@H]5CC[C@]43C)[C@@H]2C1` [Hederagenin] as the molecule, how does the cell viability read?
Answer: 97.1%

Question: For `O=C(O)[C@]1(Cc2cccc(Nc3nccs3)n2)CC[C@@H](Oc2cccc(Cl)c2F)CC1`, which cell viability is on record?
Answer: 18.6%

Question: `O=C(Oc1cccc(F)c1OC(=O)c1cccc(O)c1)c1cccc(O)c1` was tested. Which cell viability did it give?
Answer: 94.9%

Question: For `C[C@@H](O)[C@H]1C(=O)N2C(C(=O)O)=C(S[C@@H]3CN[C@H](C(=O)N(C)C)C3)[C@H](C)[C@H]12` [Meropenem], which cell viability is on record?
Answer: 106%
